Experimental data as given in PubChem BioAssay (NCI).
Compounds without any hit were thinned out: in the full panel of roughly 79,000, 15% have a hit. Activity calls are given as the source filed them. Rule as the data show it: active = growth inhibition above about 70%; inactive = the rest.

Tests used:
[1] = NCI Yeast Anticancer Drug Screen. Data for the rad50 strain (AID 155);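 also: 0% = growth of vehicle-only cultures of the same strain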; conditions: S. cerevisiae rad50 strain growth inhibition, stronger effect = higher value
Method in brief: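 Inhibition values express reduced yeast growth in compound-treated cultures relative to vehicle-treated controls.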

[2] = NCI Yeast Anticancer Drug Screen. Data for the mec2-1 strain (AID 157); conditions: S. cerevisiae mec2-1 strain, stronger effect = higher value
Method in brief: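 Cells of the genetically defined mec2-1 yeast strain are incubated with test compound. Inhibition of growth is calculated against vehicle-treated controls.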

[3] = NCI Yeast Anticancer Drug Screen. Data for the sgs1 mgt1 strain (AID 161);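 also: 0% = growth of cultures given vehicle only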; conditions: S. cerevisiae sgs1 mgt1 strain, stronger effect = higher value
Method in brief: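 Genetically altered yeast, compound exposure, growth inhibition relative to vehicle.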

[4] = NCI Yeast Anticancer Drug Screen. Data for the cln2 rad14 strain (AID 165);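 also: 0% = growth equal to vehicle treated cultures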; conditions: S. cerevisiae cln2 rad14 strain, stronger effect = higher value
Method in brief: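 The screen exposed genetically defined yeast (cln2 rad14) to test compounds and scored growth inhibition relative to vehicle-treated controls.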

[5] = NCI Yeast Anticancer Drug Screen. Data for the bub3 strain (AID 167); conditions: S. cerevisiae bub3 mutant strain, stronger effect = higher value
Method in brief: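 Steps: expose the mutant yeast strain to compound; grow alongside vehicle-treated cultures; measure growth; express inhibition against the vehicle cultures.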

[6] = NCI Yeast Anticancer Drug Screen. Data for the mlh1 rad18 strain (AID 175); conditions: S. cerevisiae mlh1 rad18 strain growth inhibition, stronger effect = higher value
Method in brief: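 Compound-treated yeast growth, normalised to vehicle controls. Strain bears defined DNA repair mutations.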

[7] = at 5.0 µM (retest, dose inferred, filed as 0.5)
[8] = at 50.0 µM (retest, dose inferred, filed as 5.0)

Measured: growth inhibition

O=C1/C(=C/c2ccc(F)cc2)CNC/C1=C\c1ccc(F)cc1
active: [1]; at 50.0 µM 79.2% | [2]; at 50.0 µM 84.8% | [3]; at 50.0 µM 79.2% | [4]; at 50.0 µM 70.6% | [5]; at 50.0 µM 79.8% | [6]; at 50.0 µM 85.5%
inactive: [1]; [7] 12% | [1]; [8] 44% | [2]; [7] 5% | [2]; [8] 36% | [3]; [7] -2% | [3]; [8] 31% | [4]; [7] 35% | [4]; [8] 43% | [5]; [7] -11% | [5]; [8] 37% | [6]; [7] 16% | [6]; [8] 53%

CC1CC(c2ccccc2)(c2ccccc2)C(=O)C(C)N1C (stereo not given)
inactive: [1]; [7] -1% | [1]; [8] 22% | [1]; at 50.0 µM 13.6% | [2]; [7] -2% | [2]; [8] -5% | [2]; at 50.0 µM 29.9% | [3]; [7] 0% | [3]; [8] -19% | [3]; at 50.0 µM 14.2% | [4]; [7] -1% | [4]; [8] -2% | [4]; at 50.0 µM 28% | [5]; [7] -4% | [5]; [8] 10% | [6]; [7] -3% | [6]; [8] 7% | [6]; at 50.0 µM 25.9%
active: [5]; at 50.0 µM 72%

O=C1CSC(=S)N1Cc1ccccc1Cl
inactive: [1]; [7] 15% | [2]; [7] 6% | [3]; [7] 11% | [4]; [7] 2% | [5]; [7] -1% | [6]; [7] 11%
active: [1]; [8] 93% | [1]; at 50.0 µM 98.9% | [2]; [8] 97% | [2]; at 50.0 µM 96.2% | [3]; [8] 98% | [3]; at 50.0 µM 97.9% | [4]; [8] 81% | [4]; at 50.0 µM 97.3% | [5]; [8] 94% | [5]; at 50.0 µM 95.2% | [6]; [8] 98% | [6]; at 50.0 µM 99%

COC1CCC2(C)C(=CCC3C4CC(OC(C)=O)CC4(C)CCC32)C1 (stereo not given)
inactive: [1]; [7] 0% | [1]; [8] 5% | [1]; at 50.0 µM 5.25% | [2]; [7] -2% | [2]; [8] 5% | [2]; at 50.0 µM 0.45% | [3]; [7] 2% | [3]; [8] 3% | [3]; at 50.0 µM -4.15% | [4]; [7] -1% | [4]; [8] 4% | [4]; at 50.0 µM 9.5% | [5]; [7] 0% | [5]; [8] 6% | [5]; at 50.0 µM -7.3% | [6]; [7] 2% | [6]; [8] 9% | [6]; at 50.0 µM -4.2%

NC(=O)N/N=C1/CC2CCCCC2c2ccccc21 (stereo not given)
active: [1]; [8] 92% | [2]; [8] 86% | [5]; [8] 94% | [5]; at 50.0 µM 86.2% | [6]; [8] 94%
inactive: [1]; [7] 12% | [1]; at 50.0 µM 67.8% | [2]; [7] -4% | [2]; at 50.0 µM 13% | [3]; [7] -2% | [3]; [8] 66% | [3]; at 50.0 µM 58% | [4]; [7] 0% | [4]; [8] 69% | [4]; at 50.0 µM 19.2% | [5]; [7] 0% | [6]; [7] -6% | [6]; at 50.0 µM 23.5%

C1=NC2c3ccccc3Cc3cccc1c32 (stereo not given)
inactive: [1]; [7] -20% | [2]; [7] -3% | [3]; [7] 7% | [4]; [7] -28% | [5]; [7] 2% | [6]; [7] -13%
active: [1]; [8] 94% | [1]; at 50.0 µM 95.4% | [2]; [8] 97% | [2]; at 50.0 µM 95.8% | [3]; [8] 97% | [3]; at 50.0 µM 95.3% | [4]; [8] 96% | [4]; at 50.0 µM 93.6% | [5]; [8] 97% | [5]; at 50.0 µM 93.3% | [6]; [8] 97% | [6]; at 50.0 µM 94.3%

CCCCCCCCc1ccc2c3ccccc3c3ccccc3c2c1
active: [1]; at 50.0 µM 76.8%
inactive: [1]; [7] -9% | [1]; [8] -12% | [2]; [7] -19% | [2]; [8] -5% | [2]; at 50.0 µM 60.4% | [3]; [7] -19% | [3]; [8] -3% | [3]; at 50.0 µM 65.8% | [4]; [7] -1% | [4]; [8] -12% | [4]; at 50.0 µM 3.05% | [5]; [7] -1% | [5]; [8] -10% | [5]; at 50.0 µM 8.65% | [6]; [7] 23% | [6]; [8] 6% | [6]; at 50.0 µM 58.9%

CN(C)C(N)=NC#N
active: [1]; at 50.0 µM 73.2% | [2]; [8] 86% | [2]; at 50.0 µM 75.7% | [3]; [8] 96% | [5]; [8] 95% | [6]; [8] 71%
inactive: [1]; [7] 25% | [1]; [8] 47% | [2]; [7] 22% | [3]; [7] 27% | [3]; at 50.0 µM 51.2% | [4]; [7] 20% | [4]; [8] 54% | [4]; at 50.0 µM 9.65% | [5]; [7] 29% | [5]; at 50.0 µM 65.2% | [6]; [7] 33% | [6]; at 50.0 µM 67%

CN(Cc1cc(C(C)(C)C)cc(Br)c1O)Cc1cc(C(C)(C)C)cc(Br)c1O
inactive: [1]; [7] 2% | [1]; [8] 24% | [2]; [7] -2% | [3]; [7] -9% | [3]; [8] 64% | [3]; at 50.0 µM 58.8% | [4]; [7] -11% | [5]; [7] -11% | [6]; [7] -8% | [6]; at 50.0 µM 61.1%
active: [1]; at 50.0 µM 72% | [2]; [8] 91% | [2]; at 50.0 µM 86.2% | [4]; [8] 87% | [4]; at 50.0 µM 89.5% | [5]; [8] 71% | [5]; at 50.0 µM 81.3% | [6]; [8] 84%

Cn1c(=O)cc2c3c(ccc(C(=O)O)c31)C(=O)c1ccccc1-2
active: [1]; at 50.0 µM 80.2%
inactive: [1]; [7] 40% | [1]; [8] 34% | [2]; [7] 10% | [2]; [8] 50% | [2]; at 50.0 µM 36.2% | [3]; [7] 2% | [3]; [8] 27% | [3]; at 50.0 µM 45.1% | [4]; [7] -8% | [4]; [8] 22% | [4]; at 50.0 µM 16.5% | [5]; [7] 1% | [5]; [8] 62% | [5]; at 50.0 µM 61.8% | [6]; [7] 12% | [6]; [8] 50% | [6]; at 50.0 µM 51.7%
